Data as given in PubChem BioAssay (NCI).
About 83,000 compounds went through this panel and 20% of them were active in at least one assay; those are over-represented in the sample as a whole.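 A percent growth of 40 corresponds to 60% growth inhibition; 0 means no net growth; -100 means all cells died. Active threshold: below 10.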 Activity calls are given as the source filed them.

How the values were obtained:
Experiment in all cases: NCI-60 one-dose screen, 48 h (100 = growth as untreated, 0 = no growth, -100 = all killed)
Settings in all cases: 10 µM
NCI-H23 lung = system: NCI-H23 lung
NCI-H226 lung = system: NCI-H226 lung
HOP-62 NSCLC = system: HOP-62 NSCLC
HOP-92 NSCLC = system: HOP-92 NSCLC
NCI-H522 lung = system: NCI-H522 lung
A549/ATCC NSCLC = system: A549/ATCC NSCLC
786-0 renal = system: 786-0 renal
COLO 205 colon = system: COLO 205 colon
NCI-H460 lung = system: NCI-H460 lung

Measured: growth

Cc1cccc(N=Cc2ccccc2O)c1C
inactive: NCI-H23 lung 94.8% | NCI-H226 lung 104% | HOP-62 NSCLC 103% | HOP-92 NSCLC 97.3% | NCI-H522 lung 114% | A549/ATCC NSCLC 88.2% | 786-0 renal 94.5% | COLO 205 colon 106%

CN(C)c1ncnc2c1nnn2C1OC(CO)C(O)C1O (stereo unspecified)
inactive: NCI-H226 lung 39.9% | HOP-62 NSCLC 32.7% | HOP-92 NSCLC 19.6% | A549/ATCC NSCLC 36.3% | 786-0 renal 17.2%
active: NCI-H23 lung 4.79% | NCI-H522 lung -25.2% | COLO 205 colon -80.9%

CC(=O)[C@H]1CC[C@]2(C)[C@@H]1CC[C@@H]1[C@@]3(C)CC(CCC#N)(CCC#N)C(=O)C(C)(C)[C@@H]3CC[C@]12C
inactive: NCI-H23 lung 86.7% | NCI-H226 lung 94.6% | HOP-62 NSCLC 99.3% | HOP-92 NSCLC 105% | NCI-H522 lung 94.1% | A549/ATCC NSCLC 103% | 786-0 renal 101%

CCOC(=O)CC(S(=O)(=O)c1ccccc1)S(=O)(=O)c1ccccc1
inactive: NCI-H23 lung 98.3% | NCI-H226 lung 95.7% | HOP-62 NSCLC 109% | HOP-92 NSCLC 89.7% | A549/ATCC NSCLC 95.3% | 786-0 renal 115%
active: NCI-H522 lung -11.9% | COLO 205 colon -87.1%

C/C=C/C1=CN2C(=O)c3cc(OC4OC(C)C(NC)C(C)(O)C4O)c(C)c(O)c3N=C[C@@H]2C1 (stereo partly specified)
active: NCI-H23 lung -43.7% | NCI-H226 lung 3.31% | HOP-62 NSCLC -7% | HOP-92 NSCLC -17.8% | NCI-H522 lung -28.5% | A549/ATCC NSCLC 5.24% | 786-0 renal -25% | COLO 205 colon -49.2%

O=C(COc1cccc(/C=C2\CSc3ccccc3C2=O)c1)c1ccc(Cl)cc1
inactive: NCI-H226 lung 80.1% | HOP-62 NSCLC 79.5% | HOP-92 NSCLC 56.5% | A549/ATCC NSCLC 40.6% | 786-0 renal 80.3% | COLO 205 colon 96.2%
active: NCI-H23 lung -7.19% | NCI-H522 lung -76.8%

CCOC(=O)c1cc(C(=O)c2ccc(F)cc2F)n2ccccc12
inactive: NCI-H23 lung 101% | NCI-H226 lung 88.2% | HOP-62 NSCLC 88.6% | HOP-92 NSCLC 47.1% | NCI-H522 lung 70.1% | A549/ATCC NSCLC 86% | 786-0 renal 90.6% | COLO 205 colon 110%

O=[N+]([O-])c1ccc(NCSc2ccc(Cl)cc2)cc1
inactive: NCI-H23 lung 99.4% | NCI-H226 lung 112% | HOP-62 NSCLC 109% | HOP-92 NSCLC 98.2% | NCI-H522 lung 86.5% | A549/ATCC NSCLC 96.3% | 786-0 renal 93.4% | COLO 205 colon 103%

CC(C)C1=C(O)C2=C(C(=O)C1=O)[C@@]1(C)CCCC(C)(C)[C@@H]1CC2
inactive: NCI-H23 lung 65.8% | NCI-H226 lung 83.5% | HOP-62 NSCLC 70.6% | HOP-92 NSCLC 53.6% | NCI-H522 lung 86.9% | A549/ATCC NSCLC 62.1% | 786-0 renal 78.7% | COLO 205 colon 92.7%

COc1cc2cc(Oc3ccc(NC(=O)c4cc(C(F)(F)F)cc(C(F)(F)F)c4)cc3)c(C)nc2cc1OC
active: HOP-92 NSCLC -6.21%
inactive: NCI-H23 lung 32.6% | NCI-H226 lung 53.6% | HOP-62 NSCLC 84.7% | NCI-H522 lung 34% | A549/ATCC NSCLC 30.7% | 786-0 renal 64.5% | COLO 205 colon 51.7%

COc1ccc(/C(=N\N)C(=O)c2ccccc2)cc1 (tested in a mixture with another compound)
inactive: NCI-H23 lung 96.8% | NCI-H226 lung 95.6% | HOP-62 NSCLC 100% | HOP-92 NSCLC 82.7% | NCI-H522 lung 72.7% | A549/ATCC NSCLC 90.4% | 786-0 renal 105% | COLO 205 colon 110%

CN(C)CCC1(c2ccccc2)CCN(C)C1=O (stereo unspecified)
inactive: NCI-H23 lung 103% | NCI-H226 lung 95.7% | HOP-62 NSCLC 96.9% | HOP-92 NSCLC 123% | NCI-H522 lung 86.4% | A549/ATCC NSCLC 105% | 786-0 renal 109% | COLO 205 colon 105%

Clc1ccc(Cc2ccncc2)cc1
inactive: NCI-H23 lung 105% | NCI-H226 lung 109% | HOP-62 NSCLC 107% | HOP-92 NSCLC 85.6% | NCI-H522 lung 82% | A549/ATCC NSCLC 106% | 786-0 renal 97.3% | COLO 205 colon 109%

Fc1ccc(C(c2ccc(F)cc2)C(Cl)Cl)cc1
inactive: NCI-H23 lung 100% | NCI-H226 lung 105% | HOP-62 NSCLC 115% | HOP-92 NSCLC 75.8% | NCI-H522 lung 93.8% | A549/ATCC NSCLC 102% | 786-0 renal 95.7% | COLO 205 colon 108%

COc1ccc(C(=O)N2C=Cc3ccccc3C2C#N)cc1 (stereo unspecified)
inactive: NCI-H23 lung 95.3% | NCI-H226 lung 87.7% | HOP-62 NSCLC 89.4% | HOP-92 NSCLC 102% | NCI-H522 lung 94.2% | A549/ATCC NSCLC 101% | 786-0 renal 114% | COLO 205 colon 105%

COc1ccc(-c2csc(NC(=O)c3ccc(Cc4n[nH]c(=O)c5cccnc45)cc3)n2)cc1
inactive: NCI-H23 lung 80.4% | NCI-H226 lung 71.4% | HOP-62 NSCLC 92% | HOP-92 NSCLC 75.3% | NCI-H522 lung 80.7% | A549/ATCC NSCLC 101% | 786-0 renal 99.2% | COLO 205 colon 110%

COc1ccc(-c2nn(-c3cccc(Cl)c3)cc2/C=C2\NC(=S)N(c3ccc(Cl)cc3)C2=O)cc1
active: NCI-H23 lung -7.88% | NCI-H226 lung -42.5% | NCI-H522 lung -37.7%
inactive: NCI-H460 lung 11% | HOP-92 NSCLC 29.3% | A549/ATCC NSCLC 18.8% | 786-0 renal 46.6% | COLO 205 colon 36.9%

Cc1cn(-c2cccc(NC(=O)c3ccc(C)c(Nc4nccc(-c5cccnc5)n4)c3)c2)cn1
active: NCI-H226 lung -43% | NCI-H460 lung -13% | HOP-92 NSCLC -13% | NCI-H522 lung -17.7% | 786-0 renal -52.2%
inactive: NCI-H23 lung 32.2% | A549/ATCC NSCLC 10.7% | COLO 205 colon 11%

CCCCC(CC)CN=C(N)NC(N)=NCCCCCCN=C(N)NC(N)=NCC(CC)CCCC (stereo unspecified)
active: NCI-H23 lung -80% | NCI-H226 lung -63.1% | NCI-H460 lung -71.3% | HOP-92 NSCLC -53.9% | A549/ATCC NSCLC -87.1% | 786-0 renal -31.2%

Cc1cc(CC(C)CC(C)(C)C)n(O)c(=O)c1 (stereo unspecified) (tested in a mixture with another compound)
active: NCI-H460 lung 3.41%
inactive: NCI-H23 lung 14.6% | NCI-H226 lung 14.1% | HOP-92 NSCLC 73.6% | A549/ATCC NSCLC 20.2% | 786-0 renal 29% | COLO 205 colon 95.5%

COc1ccc(-c2nn(-c3cccc(Cl)c3)cc2-c2cc(-c3ccccc3)nc(N)n2)cc1
inactive: NCI-H23 lung 42.2% | NCI-H226 lung 69.3% | NCI-H460 lung 31.6% | HOP-92 NSCLC 69.2% | NCI-H522 lung 45.8% | A549/ATCC NSCLC 61.1% | 786-0 renal 60.1% | COLO 205 colon 35.8%

COc1ccc(-c2nn(-c3cccc(Cl)c3)cc2C=C(C#N)C#N)cc1
active: NCI-H23 lung -45.2% | NCI-H460 lung 1.56% | NCI-H522 lung -12.1% | 786-0 renal -8.39% | COLO 205 colon -9.68%
inactive: NCI-H226 lung 25.4% | HOP-92 NSCLC 11% | A549/ATCC NSCLC 19.1%

Cc1ccc(C2=NN(c3ccc(S(C)(=O)=O)cc3)C(=O)CC2)cc1
active: NCI-H23 lung -19.6% | NCI-H522 lung -28.5% | COLO 205 colon 4.23%
inactive: NCI-H226 lung 77.6% | NCI-H460 lung 12.8% | HOP-92 NSCLC 60.9% | A549/ATCC NSCLC 36.6% | 786-0 renal 38.3%

COc1ccc(C(=O)c2ccccc2CN2C(=O)c3ccccc3C2=O)cc1
inactive: NCI-H23 lung 91.7% | NCI-H226 lung 102% | NCI-H460 lung 105% | HOP-92 NSCLC 86.7% | NCI-H522 lung 95.3% | A549/ATCC NSCLC 98.9% | 786-0 renal 101% | COLO 205 colon 118%

Cc1cc(NC(=O)c2ccc(C)c(Nc3nccc(-c4cccnc4)n3)c2)cc(-n2cnc(C)c2)c1
active: NCI-H226 lung -17.6% | NCI-H460 lung 2.48% | 786-0 renal -30% | COLO 205 colon 4.18%
inactive: NCI-H23 lung 67.6% | HOP-92 NSCLC 25.3% | NCI-H522 lung 59.3% | A549/ATCC NSCLC 47.1%

COc1ccccc1-n1c(-c2sc(NC(C)=O)nc2C)n[nH]c1=S
inactive: NCI-H23 lung 101% | NCI-H226 lung 106% | NCI-H460 lung 110% | HOP-92 NSCLC 105% | NCI-H522 lung 102% | A549/ATCC NSCLC 104% | 786-0 renal 106% | COLO 205 colon 116%

O=C1/C=C/[C@@H](O)[C@@H]2C[C@@H](O)C[C@H]2/C=C/CCC[C@H](CCc2ccc(C(F)(F)F)cc2)O1
active: NCI-H23 lung -10.5% | NCI-H226 lung 0.477% | HOP-62 NSCLC -4.15% | NCI-H522 lung -58.5% | A549/ATCC NSCLC 8.38%

CC1=CC2C(C(O)CC3(C)C2CC(C)C32OCOC23COCO3)C2(C)C/C(=C/O)C(=O)C=C12 (stereo unspecified)
active: NCI-H23 lung -0.378% | NCI-H460 lung 7.96% | NCI-H522 lung -26.7%
inactive: NCI-H226 lung 78.4% | HOP-92 NSCLC 94.1% | A549/ATCC NSCLC 41.8% | 786-0 renal 58.8%

O=C1CCn2c1c(O)c1ccccc1c2=O
inactive: NCI-H23 lung 99.5% | NCI-H226 lung 101% | NCI-H460 lung 105% | HOP-92 NSCLC 95.4% | NCI-H522 lung 112% | A549/ATCC NSCLC 100% | 786-0 renal 105% | COLO 205 colon 123%

COc1ccc(-c2nn(-c3cccc(Cl)c3)cc2-c2nc(N)[nH]c(=O)c2C#N)cc1
inactive: NCI-H23 lung 42.7% | NCI-H226 lung 67.3% | NCI-H460 lung 92.2% | HOP-92 NSCLC 71.2% | NCI-H522 lung 49.6% | A549/ATCC NSCLC 85.1% | 786-0 renal 57.2% | COLO 205 colon 107%

O=c1cn[nH]c2ccc(Br)cc12
inactive: NCI-H23 lung 97.6% | NCI-H226 lung 100% | NCI-H460 lung 108% | HOP-92 NSCLC 123% | NCI-H522 lung 91.3% | A549/ATCC NSCLC 102% | 786-0 renal 99.6% | COLO 205 colon 109%

OCC1OC(n2cnc3c(NCc4ccco4)ncnc32)C(O)C1O (stereo unspecified)
inactive: NCI-H23 lung 18% | NCI-H226 lung 51.8% | HOP-62 NSCLC 43.2% | NCI-H522 lung 23.8% | A549/ATCC NSCLC 22.2% | 786-0 renal 18.2% | COLO 205 colon 19.6%
active: HOP-92 NSCLC -10.8%

C/C(=C/CCC(C)[C@@H]1CC[C@]2(C)C3=C(CC[C@@]12C)[C@@]1(C)CCC(=O)C(C)(C)[C@@H]1CC3)C(=O)O (stereo partly specified)
active: NCI-H23 lung -78.3% | NCI-H226 lung -47.3% | NCI-H460 lung -80.7% | HOP-92 NSCLC -93.3% | NCI-H522 lung -69% | A549/ATCC NSCLC -56.2% | 786-0 renal -92% | COLO 205 colon -91%
